Experimental data published in PubChem BioAssay (Tox21).
“And” between values parts separate entries of the source, which are not always exact repeats. Identical values can stand only once. Inconclusive results are not listed. Entries that show only a call come without a potency. Some compounds were tested as several samples or in several runs, with calls that do not always agree. The source made the active and inactive calls. Unless noted, calls follow the shape of the dose curve; as a rule, active = well fitted curve in the direction sought with a large enough effect in the repeat runs; inconclusive = weak or mixed curves; inactive = no such curve, though single readings can be large; an effect the other way counts as inactive or inconclusive.

Key:
[1] = qHTS assay to identify small molecule antagonists of the glucocorticoid receptor (GR) signaling pathway - cell viability counter screen (AID 720693); also: nearly all actives have a fitted effect of over 55% in size; also: potency is read from the fitted curve at half-maximal effect
[2] = qHTS assay for identifying genotoxic compounds that show differential cytotoxicity against isogenic chicken DT40 cell lines with known DNA damage response pathways - wild type cell line (AID 743012); also: nearly all actives have a fitted effect of over 60% in size; also: potency is read from the fitted curve at half-maximal effect
In short: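 Quantitative HTS on parental DT40 cells: 40 h compound treatment at 37 C/5% CO2, with viability then determined by CellTiter-Glo luminescence. Values serve as the DNA repair-proficient reference for differential cytotoxicity.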

[3] = qHTS assay for identifying genotoxic compounds that show differential cytotoxicity against isogenic chicken DT40 cell lines with known DNA damage response pathways - Rev3 mutant cell line (AID 743014); also: nearly all actives have a fitted effect of over 55% in size; also: potency is read from the fitted curve at half-maximal effect
[4] = qHTS assay for identifying genotoxic compounds that show differential cytotoxicity against isogenic chicken DT40 cell lines with known DNA damage response pathways - Rad54/Ku70 mutant cell line (AID 743015); also: nearly all actives have a fitted effect of over 60% in size; also: potency is read from the fitted curve at half-maximal effect
[5] = qHTS assay to identify small molecule antagonists of the androgen receptor (AR) signaling pathway - cell viability counter screen (AID 743033; also: nearly all actives have a fitted effect of over 45% in size; also: potency is read from the fitted curve at half-maximal effect)
[6] = qHTS assay to identify small molecule antagonists of the androgen receptor (AR) signaling pathway using the MDA cell line - cell viability counter screen (AID 743041; also: nearly all actives have a fitted effect of over 45% in size; also: potency is read from the fitted curve at half-maximal effect)
In short: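 Viability counter screen run alongside the AR antagonist reporter: cells seeded 5 h before compound, R1881 added, 16 h incubation at 37C without CO2, fluorescent CellTiter-Fluor signal quantified.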

[7] = qHTS assay to identify small molecule antagonists of the thyroid receptor (TR) signaling pathway - cell viability counter screen (AID 743064); also: nearly all actives have a fitted effect of over 50% in size; also: potency is read from the fitted curve at half-maximal effect
In short: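 In-well cytotoxicity read by CellTiter-Fluor (30 min, 37 C) following 23.5 h exposure of GH3 cells bearing a TRE-luciferase sensor. Compounds were added alongside 1 nM (final) T3 to drive TR transactivation.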

[8] = qHTS assay to identify small molecule antagonists of the thyroid receptor (TR) signaling pathway (AID 743065); also: nearly all actives have a fitted effect of over 55% in size; also: potency is read from the fitted curve at half-maximal effect
In short: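 GH3.TRE-Luc rat pituitary cells carrying two TR response elements driving luciferase were plated for 4 h, given compound plus 1 nM T3 (final), and incubated 23.5 h at 37 C. ONE-Glo luminescence measured reporter inhibition; CellTiter-Fluor fluorescence tracked cytotoxicity.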

[9] = tested on: thyroid hormone receptor (rat, GH3 cells); test: qHTS assay to identify small molecule agonists of the thyroid receptor (TR) signaling pathway (AID 743066; calls by dose curve)
[10] = target: Estrogen receptor (Homo sapiens) (UniProt P03372); test: qHTS assay to identify small molecule antagonists of the estrogen receptor alpha (ER-alpha) signaling pathway (AID 743069; active = well fitted curve in the direction sought with a large enough effect in the signal ratio in the repeat runs, not every such curve was filed as active; the % refers to the signal ratio)
Chain of Estrogen receptor (Homo sapiens) (P03372 whole entry, looked up): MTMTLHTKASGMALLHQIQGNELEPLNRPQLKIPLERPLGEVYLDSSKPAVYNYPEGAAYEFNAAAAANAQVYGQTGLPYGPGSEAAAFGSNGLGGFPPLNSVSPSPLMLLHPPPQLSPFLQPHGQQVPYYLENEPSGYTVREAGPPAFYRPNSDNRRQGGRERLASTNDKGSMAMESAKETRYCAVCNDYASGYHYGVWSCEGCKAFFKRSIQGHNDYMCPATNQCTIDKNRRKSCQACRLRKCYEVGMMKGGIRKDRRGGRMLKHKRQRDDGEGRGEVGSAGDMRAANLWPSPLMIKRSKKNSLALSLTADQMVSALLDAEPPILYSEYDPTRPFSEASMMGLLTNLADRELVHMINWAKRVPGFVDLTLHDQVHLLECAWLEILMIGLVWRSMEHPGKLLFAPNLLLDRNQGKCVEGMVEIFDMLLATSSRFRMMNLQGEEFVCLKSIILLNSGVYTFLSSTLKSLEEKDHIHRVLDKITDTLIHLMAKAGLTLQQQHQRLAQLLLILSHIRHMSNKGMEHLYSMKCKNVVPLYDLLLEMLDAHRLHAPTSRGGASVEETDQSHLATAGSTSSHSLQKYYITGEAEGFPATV
In short: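 Estradiol-stimulated ER-alpha-UAS-bla HEK293 cells, 18 hr compound exposure at 37C. LiveBLAzer B/G substrate, 2 hr RT, fluorescence read.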

[11] = qHTS assay to identify small molecule antagonists of the estrogen receptor alpha (ER-alpha) signaling pathway - cell viability counter screen (AID 743074; calls by dose curve;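 also: HEK293 cells carrying ER-alpha-UAS-bla reporter stimulated with 17beta-estradiol; nearly all actives have a fitted effect of over 45% in size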; also: potency is read from the fitted curve at half-maximal effect)
[12] = target: Estrogen receptor (Homo sapiens) (UniProt P03372); test: qHTS assay to identify small molecule agonists of the estrogen receptor alpha (ER-alpha) signaling pathway (AID 743075; calls by dose curve;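 also: HEK293 GripTite cells with ER-alpha and UAS-driven beta-lactamase reporter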)
[13] = target: Estrogen receptor (Homo sapiens) (UniProt P03372); test: qHTS assay to identify small molecule agonists of the estrogen receptor alpha (ER-alpha) signaling pathway using the BG1 cell line (AID 743079); also: nearly all actives have a fitted effect of over 20% in size
[14] = qHTS assay to identify small molecule antagonists of the estrogen receptor alpha (ER-alpha) signaling pathway using the BG1 cell line (AID 743080; calls by dose curve;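 also: BG1 cells stimulated with 17beta-estradiol alongside compound; nearly all actives have a fitted effect of over 25% in size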; also: potency is read from the fitted curve at half-maximal effect)
In short: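 After 5 days in phenol-red-free 10% charcoal-stripped FBS medium, BG1-Luc-4E2 cells were seeded, left 24 h at 37 C, co-treated with compounds and 17beta-estradiol for 21.5 h, then assayed for viability and luciferase.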

[15] = target: Aromatase (Homo sapiens) (UniProt P11511); test: qHTS assay to identify aromatase inhibitors (AID 743083); also: nearly all actives have a fitted effect of over 55% in size; also: potency is read from the fitted curve at half-maximal effect
Chain of Aromatase (Homo sapiens) (P11511 whole entry, looked up): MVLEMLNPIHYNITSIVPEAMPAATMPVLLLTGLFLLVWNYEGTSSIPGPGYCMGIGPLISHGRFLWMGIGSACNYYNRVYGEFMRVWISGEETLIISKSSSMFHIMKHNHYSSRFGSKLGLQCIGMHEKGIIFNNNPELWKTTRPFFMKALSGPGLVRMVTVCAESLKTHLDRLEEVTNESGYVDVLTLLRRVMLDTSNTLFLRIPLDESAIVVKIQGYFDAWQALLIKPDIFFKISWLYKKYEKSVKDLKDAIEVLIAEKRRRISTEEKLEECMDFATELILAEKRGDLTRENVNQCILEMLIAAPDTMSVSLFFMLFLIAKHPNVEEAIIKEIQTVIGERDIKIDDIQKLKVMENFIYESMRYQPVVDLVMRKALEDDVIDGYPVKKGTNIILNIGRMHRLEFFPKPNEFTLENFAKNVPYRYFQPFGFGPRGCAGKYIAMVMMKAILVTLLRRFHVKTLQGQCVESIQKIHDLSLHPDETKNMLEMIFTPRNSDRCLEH

[16] = qHTS assay to identify small molecule antagonists of the estrogen receptor alpha (ER-alpha) signaling pathway using the BG1 cell line - cell viability counter screen (AID 743081);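 also: compound given together with 17beta-estradiol as the ER stimulus; nearly all actives have a fitted effect of over 45% in size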; also: potency is read from the fitted curve at half-maximal effect

| Structure (SMILES) | Potency [1] | Potency [2] | Potency [3] | Potency [4] | Potency [5] | Potency [6] | Potency [7] | Potency [8] | Potency [9] | Potency [10] | Potency [11] | Potency [12] | Potency [13] | Potency [14] | Potency [15] | Potency [16] |
| --- | --- | --- | --- | --- | --- | --- | --- | --- | --- | --- | --- | --- | --- | --- | --- | --- |
| CCCCCCCCCCCCCC(=O)OCC(COP(=O)([O-])OCC[N+](C)(C)C)OC(=O)CCCCCCCCCCCCC (centres undefined) | inactive | inactive | inactive | inactive | inactive | inactive | inactive | inactive | inactive | inactive | inactive | inactive | inactive | inactive | inactive | – |
| CC(C)(C)C(=O)OCC(=O)[C@H]1CC[C@H]2[C@@H]3CCC4=CC(=O)CC[C@]4(C)[C@H]3CC[C@]12C | inactive | inactive | inactive | inactive | inactive | inactive | inactive | inactive | inactive | inactive | inactive | inactive | – | inactive | inactive | inactive |
| O=[N+]([O-])c1ccc(O)c2ncccc12 | inactive | 2.98 µM (active) | 2.66 µM (active) | 5.31 µM (active) | 10.7 µM (active) | 11.9 µM (active) | 5.31 µM (active) | 4.73 µM (active) | – | – | – | – | – | – | 7.5 µM (active) | – |
| NC(=O)CC[C@@H]1NC(=O)[C@H](Cc2ccccc2)NC(=O)[C@H](Cc2ccc(O)cc2)NC(=O)[C@@H](N)CSSC[C@@H](C(=O)N2CCC[C@H]2C(=O)N[C@@H](CCCN=C(N)N)C(=O)NCC(N)=O)NC(=O)[C@H](CC(N)=O)NC1=O | inactive | inactive | inactive | inactive | inactive | inactive | inactive | inactive | inactive | – | inactive | – | – | inactive | inactive | inactive |
| Cc1cc(Br)ccc1NC(=O)CCl | 43.6 µM (active) | 5.45 µM (active) | 5.45 µM (active) | 1.54 µM (active) | 24.5 µM (active) | 48.6 µM (active) | 21.7 µM (active) | 19.3 µM (active) | inactive | – | – | inactive | – | – | 30.6 µM (active) | – |
| Cc1ccc(Cl)c(N)c1Cl | inactive | 61.1 µM (active) | 68.6 µM (active) | inactive | inactive | inactive | inactive | inactive | inactive | – | inactive | – | – | – | inactive | inactive |
| COC1=C(OC)C(=O)C(C/C=C(\C)CC/C=C(\C)CC/C=C(\C)CC/C=C(\C)CC/C=C(\C)CC/C=C(\C)CC/C=C(\C)CC/C=C(\C)CC/C=C(\C)CCC=C(C)C)=C(C)C1=O | inactive | inactive | inactive | inactive | inactive | inactive | inactive | inactive | inactive | inactive | inactive | inactive | inactive | inactive | inactive | inactive |
| O=c1[nH]c(=O)n([C@H]2C[C@H](O)[C@@H](CO)O2)cc1/C=C/Br | inactive | inactive | inactive | inactive | inactive | inactive | inactive | inactive | inactive | – | inactive | – | – | – | inactive | inactive |
| CO[C@H]1C[C@H](O[C@H]2[C@H](C)[C@@H](O[C@@H]3O[C@H](C)C[C@H](N(C)C)[C@H]3O)[C@@H](C)C[C@]3(CO3)C(=O)[C@H](C)[C@@H](O)[C@@H](C)[C@@H](C)OC(=O)[C@@H]2C)O[C@@H](C)[C@@H]1O | inactive | inactive | inactive | inactive | inactive | inactive | inactive | inactive | inactive | inactive | inactive | inactive | inactive | inactive | inactive | inactive |
| O=C[C@H](O)[C@@H](O)[C@@H](O)[C@H](O)CO | inactive | inactive | inactive | inactive | inactive | inactive | inactive | inactive | inactive | inactive | inactive | inactive | inactive | inactive | inactive | inactive |
| CCCCCCCCCCCC[n+]1ccc2ccccc2c1 | 9.52 µM (active) | 0.168 µM (active) | 0.298 µM (active) | 0.266 µM (active) | 3.01 µM (active) | 5.96 µM (active) | 7.5 µM (active) | 3.76 µM (active) | – | – | 2.13 µM (active) | inactive | – | 7.5 µM (active) | 10.6 µM (active) | 26.6 µM (active) |
| NC(=S)NS(=O)(=O)c1ccc(N)cc1 | inactive | inactive | inactive | inactive | inactive | inactive | inactive | inactive | inactive | – | inactive | – | – | – | inactive | – |
| CC(=O)O[C@H]1C[C@@H]2CC[C@@H]3[C@H](CC[C@@]4(C)[C@H]3C[C@H]([N+]3(C)CCCCC3)[C@@H]4OC(C)=O)[C@@]2(C)C[C@@H]1[N+]1(C)CCCCC1 | inactive | inactive | inactive | inactive | inactive | inactive | inactive | inactive | inactive | inactive | – | inactive | inactive | inactive | inactive | inactive |
| CNCC(=O)N[C@@H](CCCN=C(N)N)C(=O)N[C@H](C(=O)N[C@@H](Cc1ccc(O)cc1)C(=O)N[C@H](C(=O)N[C@@H](Cc1cnc[nH]1)C(=O)N1CCC[C@H]1C(=O)N[C@@H](C)C(=O)O)C(C)C)C(C)C | inactive | inactive | inactive | inactive | inactive | inactive | inactive | inactive | inactive | – | inactive | – | – | – | inactive | inactive |
| Cc1c(N)nc([C@H](CC(N)=O)NC[C@H](N)C(N)=O)nc1C(=O)N[C@H](C(=O)N[C@H](C)[C@@H](O)[C@H](C)C(=O)N[C@H](C(=O)NCCc1nc(-c2nc(C(=O)NCCCCN=C(N)N)cs2)cs1)[C@@H](C)O)[C@@H](O[C@@H]1O[C@@H](CO)[C@@H](O)[C@H](O)[C@@H]1O[C@H]1O[C@H](CO)[C@@H](O)[C@H](OC(N)=O)[C@@H]1O)c1cnc[nH]1 | inactive | 4.22 µM (active) and 1.5 µM (active) | 1.33 µM (active) | 211 nM (active) and 37.6 nM (active) | inactive | inactive | inactive and 4.22 µM (active) | – | inactive | – | inactive | inactive | inactive | – | inactive | inactive |
